A selection: hits, their analogues and other compounds. The true share with any hit is near 28%.
CYP2C19 inhib: human CYP2C19 inhibition; CYP2C19 Supersomes, luciferin-H EGE luminescence, 30 min; inhibition, % at 5 µM; hit rate 21% among 96,000; AID 778;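 active means CYP2C19 inhibition above a set limit at 5 µM in the primary screen, cut at about 50% in these data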
Mac1 fbg enh: increases human CD11b/CD18 adhesion to fibrinogen; hit rate 0.07% among 93,000; activation, % at 10 µM; AID 1499; K562 CD11b/CD18 adhesion to fibrinogen, ATPlite luminescence; P05107+P11215;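 active means 10 µM primary screen giving 50% or more activity, confirmed by 40% or more on retest at that dose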
Target sequence (P05107 whole entry, looked up, other chains not shown): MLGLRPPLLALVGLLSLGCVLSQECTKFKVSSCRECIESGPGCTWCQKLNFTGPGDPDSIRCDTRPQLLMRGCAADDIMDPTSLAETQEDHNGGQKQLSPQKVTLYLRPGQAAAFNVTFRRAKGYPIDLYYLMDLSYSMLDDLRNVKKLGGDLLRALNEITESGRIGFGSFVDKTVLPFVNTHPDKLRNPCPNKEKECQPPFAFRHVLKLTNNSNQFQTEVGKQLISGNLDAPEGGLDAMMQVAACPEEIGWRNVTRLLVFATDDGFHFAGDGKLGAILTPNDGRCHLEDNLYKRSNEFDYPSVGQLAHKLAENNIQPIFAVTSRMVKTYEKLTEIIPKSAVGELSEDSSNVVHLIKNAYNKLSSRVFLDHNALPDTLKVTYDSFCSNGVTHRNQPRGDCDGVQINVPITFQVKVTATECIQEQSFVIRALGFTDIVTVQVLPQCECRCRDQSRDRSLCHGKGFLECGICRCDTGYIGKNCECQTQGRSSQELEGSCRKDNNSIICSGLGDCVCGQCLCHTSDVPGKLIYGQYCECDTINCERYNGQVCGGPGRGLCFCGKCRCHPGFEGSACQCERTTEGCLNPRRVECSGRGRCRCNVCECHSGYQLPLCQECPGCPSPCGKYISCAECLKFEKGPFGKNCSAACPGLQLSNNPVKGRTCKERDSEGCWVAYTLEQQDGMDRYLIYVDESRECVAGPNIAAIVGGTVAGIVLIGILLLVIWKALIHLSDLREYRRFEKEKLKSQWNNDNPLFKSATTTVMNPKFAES
CD11b adhes inh: blocks human CD11b/CD18 adhesion to fibrinogen | K562 CD11b/CD18 adhesion to fibrinogen, ATPlite luminescence; Mn2+ added to activate the integrin | AID 1497 | hit rate 0.54% among 93,000 | inhibition, % at 10 µM | P05107+P11215;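 active means primary inhibition of 50% or more at 10 µM, then 40% or more on retest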
CYP2C9 inh: blocks human cytochrome P450 2C9; P11712; CYP2C9 Supersomes, luciferin-H conversion, luminescence; inhibition, % at 5 µM; hit rate 20% among 96,000; AID 777;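 active means blocking of liver enzyme CYP2C9 beyond about 50% at 5 µM, limit read from the data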
CYP2C9 activ: activators of human CYP2C9; P11712; recombinant CYP2C9, luciferin-H conversion, luminescence; stronger effect = higher value; factor 1 = untreated enzyme, 0 = blocked; activation factor at 5 µM; hit rate 1.4% among 96,000;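 active means activation factor of 2 or more for CYP2C9 at a 5 µM dose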
CYP2C19 activ: activators of human cytochrome P450 2C19; P33261; recombinant CYP2C19, luciferin-H EGE luminescence; stronger effect = higher value; 0 = fully inhibited enzyme, 1 = untreated enzyme; activation factor at 5 µM; 96,000 tested, under 10 active;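 active means activation factor of at least 2 at 5 µM in the primary screen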
Each line names hits and unclear results; the compound was inactive in the other large screens.

Cc1ccc2c(c1)cc(CN(Cc1ccc3c(c1)OCO3)S(=O)(=O)c1ccccc1)c1nnnn12	CYP2C19 inhib 80, CYP2C9 inh 69
CC(=O)Nc1coc2ccc(Br)cc12	none
Cc1cc(C)n2nc(SCC(=O)c3ccccc3)nc2n1	CYP2C19 inhib 59
COC(=O)C1=C(C)N=C2SC(C)C(=O)N2C1c1cccs1 (centres undefined)	none
Cc1cc(-c2cc(N)n(-c3ccccc3)n2)c(C)n1C1CCCC1	none
CC(C(=O)NCc1cccs1)N1C(=O)c2ccccc2C1=O (centres undefined)	none
O=C(Nc1ccc(N2CCN(Cc3ccccc3)CC2)cc1)c1ncn[nH]1	none
CCNC(=O)COc1ccc(S(=O)(=O)Nc2ccccc2)cc1	CYP2C9 inh 62
O=C(Oc1ccc(Br)cc1)c1cncc(Br)c1	none
CN(C)CC(=O)Nc1cc(C(F)(F)F)ccc1Cl	CYP2C9 activ 2.2 (no result: CD11b adhes inh)
CCCNC(=O)c1ccc(SC)cc1OC	none
O=C(NCCNC1CCN(Cc2ccccc2)CC1)c1cccs1	none
Cc1cc(=O)oc2cc(OCC(=O)NCc3ccncc3)ccc12	CYP2C19 inhib 65, CYP2C9 inh 91
CCOC(=O)N1CCN(S(=O)(=O)c2ccc(Br)s2)CC1	CYP2C19 inhib 88, CYP2C9 inh 81
CN(C)CCOc1nc(-c2ccccc2)nc2c1oc1ccccc12	none
Cc1ccc(-c2nn(-c3ccccc3)cc2C2SCC(=O)N2Cc2ccccc2)o1 (centres undefined)	none
CN(C(=O)CSc1nnc(Nc2ccccc2)s1)c1c(N)n(Cc2ccccc2)c(=O)[nH]c1=O	CYP2C9 inh 64
Cc1nc2c(cnn2-c2ccccc2Cl)c(=O)n1-c1ccc(N2CCC(C)CC2)cc1	CYP2C19 inhib 71.8
COC(=O)C1=C(C(=O)OC)SC2(S1)C(C(=O)OC)=C(C(=O)OC)SC1=C2c2cccc(C)c2NC1(C)C	CYP2C19 inhib 85, CYP2C9 inh 88
O=C(Nc1cc(Cl)ccc1Oc1ccccc1)c1ccc(F)cc1	none (no result: CYP2C19 inhib, CYP2C9 inh, CYP2C9 activ, CYP2C19 activ)
CCOc1ccc(CCNC(=O)C2CCN(c3nn4c(=O)cc(C)nc4s3)CC2)cc1	CYP2C9 inh 65
Cc1ccc(CC2CC(=O)N(c3cc(C)on3)C2=O)cc1 (centres undefined)	CYP2C19 inhib 53.7
CC(=O)N(C)c1ccc(OCC(O)CN(Cc2ccco2)S(=O)(=O)c2ccc(C)cc2)cc1 (centres undefined)	CYP2C9 inh 80
CCCC(=O)NC(=S)Nc1ccccc1C(=O)OC	CYP2C19 inhib 59 (no result: Mac1 fbg enh, CD11b adhes inh)
O=C(c1ccc2c(c1)OCCO2)N1CCCCC1	none
COc1cccc(-c2nnc3sc(-c4ccccc4)nn23)c1	none
Fc1ccccc1CSc1nnnn1-c1ccc2c(c1)OCO2	CYP2C19 inhib 92
COc1cc(/C=C2\SC(=S)N(Nc3ncc(C(F)(F)F)cc3Cl)C2=O)ccc1O	CYP2C19 inhib 54, CYP2C9 inh 52
CN(c1ccc(C(=O)O)cc1)S(=O)(=O)c1ccc(Cl)cc1	none
Cc1ccc(OCC(=O)Nc2cccc(O)c2)cc1C	none
CCC(c1nnnn1C(C)C)N1CCN(C2CCCC2)CC1 (centres undefined)	none
CC(C)N(CCc1ccncc1)C(=O)Nc1ccc(Cl)c(Cl)c1	CYP2C19 inhib 99.5, CYP2C9 inh 99.2
CCC(=O)N1CCc2cc(S(=O)(=O)CCC(=O)NCCc3ccccc3)ccc21	CYP2C9 inh 50.5
COc1cc(CNCCc2c[nH]c3ccccc23)ccc1OCc1ccccc1F	none
CCOC(=O)CSc1nc2c(sc3ccccc32)c(=O)n1CCCN1CCOCC1	CYP2C9 inh 55.1
O=S(=O)(Nc1cc(Cl)ccc1N1CCCCC1)c1cccs1	CYP2C19 inhib 82, CYP2C9 inh 53 (no result: Mac1 fbg enh, CD11b adhes inh)
CC1CC(C)CN(CCCNC(=O)Cc2c(C(=O)O)n(C)c3ccccc23)C1 (centres undefined)	none
CCOC(=O)C(NC(C)=O)(Nc1ccc(F)cc1)C(F)(F)F (centres undefined)	CYP2C19 inhib 63
Cc1ccn2cc(CSc3ccccc3N)nc2c1	none (no result: Mac1 fbg enh, CD11b adhes inh)
CN(C)c1ccc(NC(=O)Nc2cccc(Cl)c2)cc1	none (no result: Mac1 fbg enh, CD11b adhes inh)
CNc1ncc(C(=O)c2ccc(Cl)cc2)s1	CYP2C19 inhib 65 (no result: Mac1 fbg enh, CD11b adhes inh)
CCOC(=O)c1cccc(NC(=O)CSc2nnc(-c3cccnc3)n2C)c1	none (no result: Mac1 fbg enh, CD11b adhes inh)
O=C(CCc1ccccc1)Nc1ccccc1F	CYP2C19 inhib 76.4
CCOc1ccc(S(=O)(=O)Nc2nc3ccc(OC)cc3s2)cc1	CYP2C19 inhib 82, CYP2C9 inh 99
CC(C)Cn1c(=O)c(C(=O)NCc2ccccn2)c(O)c2ccccc21	none (no result: Mac1 fbg enh, CD11b adhes inh)
O=C(OCC(=O)N1CCN(C(=O)c2ccco2)CC1)c1cc(-c2ccccc2)nc2ccccc12	CYP2C9 inh 75.8
O=C(CCNC(=O)c1ccccc1Cl)Nc1ccc2c(c1)OCO2	CYP2C19 inhib 59, CYP2C9 inh 96
CCOc1ccc(CNC(=O)C(CC)n2nc(C)n3c(cc4occc43)c2=O)cc1OC (centres undefined)	CYP2C9 inh 75
O=C(CC1Sc2ncnn2C1=O)Nc1ccccc1 (centres undefined)	none
Cc1cc(SCc2cc(=O)[nH]c3ccccc23)nc2ccccc12	none
N#CC1C(=O)NC(N2CCN(c3ccccc3)CC2)=NC12CCCCC2 (centres undefined)	none
Cc1ccc(-c2noc(CSc3ccccc3)n2)cc1	none
O=C(Cn1ccc2ccccc2c1=O)NCCC(=O)NC1CCN(Cc2ccccc2)CC1	none
Cc1ccc(NS(=O)(=O)c2cccc(C(=O)OCC(=O)NCc3ccco3)c2)cc1	CYP2C19 inhib 59, CYP2C9 inh 86
C=CCn1c(SCC(=O)N(C)C2CCS(=O)(=O)C2)nnc1-c1ccncc1 (centres undefined)	none
CC1(C)CC(=O)C=C(NCC(=O)O)C1	none
CCn1c(SCC(=O)Nc2nccs2)nnc1-c1ccccc1	CYP2C19 inhib 92.1, CYP2C9 inh 51.7
COc1ccc(S(=O)(=O)n2ccc(-c3cnc(-c4ccccc4)s3)n2)cc1	CYP2C9 inh 69 (no result: Mac1 fbg enh, CD11b adhes inh)
COc1ccc(C(c2nnnn2CC2CCCO2)N2CCN(c3ccccc3)CC2)cc1 (centres undefined)	none (no result: Mac1 fbg enh, CD11b adhes inh)
Cc1oc(-c2ccccc2F)nc1CS(=O)(=O)CC(=O)N1CCCCCC1	CYP2C9 inh 81

Source: PubChem (Sanford-Burnham Center for Chemical Genomics)
